# The entries come from a sample that favours hits as a whole.
# PRC2 inh – EZH2 (human) methyltransferase inhibition. actives 0.35% (n = 57,000). PRC2 H3K27 methylation, DELFIA TRF, 1 h. AID 651548. inhibition, % at 12.5 µM. Q15910;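 active = mean inhibition of replicates at least 50% and every single replicate also reaching 50%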;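 note: dimethyl H3K27 on biotinylated H3 21-44 peptide detected by antibody; plate controls were median neutral control wells for no effect and median positive control wells for full effect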
# * hit, by the source's call.
SMILES,PRC2 inh
Fc1ccc(Sc2c(F)c(F)nc(N3CCNCC3)c2F)cc1,-10
CCCCC/C=C/C/C=C/C/C=C/C/C=C/CCCC(=O)NCCCC(=O)O,81*
OC[C@H]1O[C@@H](Oc2ccc(/C=C/c3cc(O)cc(O)c3)cc2O)[C@H](O)[C@@H](O)[C@@H]1O,31
[N-]=[N+]=Nc1cccc(C(=O)O)c1,-6
O=C(CCl)c1cc(Br)c(Br)s1,7
CCCC(C)n1[nH]c(=O)c2c1NC(=O)CSC2c1cccc([N+](=O)[O-])c1 (configuration not stated),-5
CCCCC/C=C/C/C=C/C/C=C/C/C=C/CCCC(=O)Nc1ccc(O)cc1,69*
CCCCC/C=C\C/C=C\C/C=C\C/C=C\CCCC(=O)NCc1ccc(O)c(OC)c1,43
CCC(=O)Nc1ccc(Cl)c(Cl)c1,2
Cc1c(O)c(C(=O)O)c(O)c2c1[C@H](C)[C@@H](C)OC2=O,-26
N#CC(O[C@@H]1O[C@H](CO)[C@@H](O)[C@H](O)[C@H]1O)c1ccccc1 (some centres not stated),97*
COc1cc2c(cc1OC)-c1c(OC)c(OC)c(N)c3c1[C@H](C2)N(C)CC3,-17
CCCCC/C=C\C/C=C\C/C=C\C/C=C\CCCC(=O)NCCO,16
CCCCC/C=C\C/C=C\C/C=C\C/C=C\CCCC(=O)NCC(=O)O,3
CN1Cc2c(ccc3c2OCO3)[C@@H]2[C@H]1c1cc3c(cc1C[C@@H]2O)OCO3,-11
